The values that follow come from PubChem BioAssay (NCATS).

Records with an inconclusive call do not appear. Where a call stands in place of a potency, no number is given. Activity calls are given as the source filed them. Calls follow the shape of the dose curve; as a rule, active = well fitted cell-killing curve with a large enough effect; inconclusive = small, poorly fitted or top-dose-only effect; inactive = no such curve, though single readings can be large or run the other way.
Potency is read from the fitted curve at half-maximal effect.

A short description of this test: qHTS of pediatric cancer cell lines to identify multiple opportunities for drug repurposing: Primary screen for MG 63 (6-TG R) cells (AID 1347105). Also: nearly all actives have a fitted effect of over 50% in size. The following applies: MG 63 (6-TG R) viability, CellTiter-Glo, 48 h; series mostly up to 46 µM. The source says:
Drug repurposing or repositioning has been offered as a strategy for drug development in oncology programs. This approach has special potential for childhood cancers and other rare or orphan diseases, where the expected return on new drug development has been a disincentive to pharmaceuticals. […] In this project we exploit the poly-pharmacology of drugs to discover new indications via phenotypic screening of a panel of 19 well-characterized cell lines derived from solid tumors seen in children and adolescents. The goal is to identify approved drugs with previously unrecognized anticancer properties that has the potential to reveal new mechanisms and biological processes involved in carcinogenesis or drug resistance. We employed a titration-based paradigm (quantitative high-throughput screening or qHTS), where all compounds were tested at multiple concentrations for their effect on cell viability. Concentration-response curves (CRCs) were derived directly from the primary screen, and both potency and efficacy values were used to identify compounds with robust bioactivity profiles. We screened the NIH Chemical Genomics Center (NCGC) Pharmaceutical Collection (NPC) and Mechanism Interrogation Plate (MIPE) small molecule collections of approved and investigational compounds against these cell lines; and measured metabolically active cells after 48 hours of compound treatment as a proxy for cell viability. […] Assay Submitter: Nathalia J. Martinez, National Center for Advancing Translational Sciences, National Institutes of Health, Rockville, MD, USA; email: natalia.martinez@nih.gov Shen, M et al. Quantitative high-throughput phenotypic screening of pediatric cancer cell lines identifies multiple opportunities for drug repurposing. Oncotarget 2017 Dec 19;9(4):4758-4772. PMID 29435139.
The cells were obtained from University of North Carolina (UNC), Pediatric Preclinical Testing Program (PPT), and Coriell Institute (CI). qHTS cell viability assay: Cells were assayed in growth media at a density of 500-1,000 cells/well. Five microliters of cells were dispensed into 1,536-well, white, solid-bottom, TC-treated plates (Greiner Bio One) using a multidrop dispenser and incubated at 37 degrees C, 5% CO2, under a humidified atmosphere for 5 hours. Twenty-three nanoliters of compounds and controls (neutral control DMSO or positive control bortezomib at final concentration of 2.3 µM) were subsequently transferred by Kalypsys pintool. For primary screens, the MIPE collection was tested at 11-point dilutions (final concentrations range from 0.78 nM to 46 µM) and the NPC collection at 8-point dilutions (final concentrations range from 0.59 nM to 46 µM). Compounds tested in follow-up screens were assayed at 11-point dilutions. Cells were incubated for 48 hours, followed by addition of 3 µL of CellTiter-Glo (Promega). After a 15 min incubation at room temperature, samples were analyzed for luminescence intensity using a ViewLux High-throughput CCD imager equipped with clear filters.
Regarding `N[C@H](C(=O)O)c1ccc(O)cc1`, the Potency entry was “inactive”.
Still for that read-out and setting: in the case of `CN1CCCCC1CCN1c2ccccc2Sc2ccc(S(C)=O)cc21` (stereo not given) it was “inactive”.
Turning to `NCCNCCNCCN`, the Potency entry is “inactive”.
For the compound `O=C1O[C@H]([C@@H](O)CO)C(O)=C1O`, the Potency result was “inactive”.
Still for that read-out and setting: in the case of `NC(CSCC(=O)O)C(=O)O` (stereo not given) it was “inactive”; in that of `COC(=O)[C@H]1[C@H]2C[C@@H]3c4[nH]c5cc(OC)ccc5c4CCN3C[C@H]2C[C@@H](OC(=O)COc2ccc(OC)cc2)[C@@H]1OC`, “inactive”; in that of `CC(C)c1c(C(=O)Nc2ccccc2)c(-c2ccccc2)c(-c2ccc(F)cc2)n1CC[C@@H](O)C[C@@H](O)CC(=O)O`, 6.68 µM (active).
As to `CNCC(O)c1ccc(O)c(O)c1` (stereo not given), the Potency entry is “inactive”.
On to `CCCn1cnc2c1c(=O)n(CCCCC(C)=O)c(=O)n2C`, for which the Potency result was “inactive”.
Take `Oc1cccc(O)c1`: the Potency result is “inactive”.
On the same count and under the same terms, in the case of `CCOc1nc2cccc(C(=O)O)c2n1Cc1ccc(-c2ccccc2-c2nn[nH]n2)cc1` it was “inactive”.
Take `Nc1cc(=O)[nH]c(N)n1`: the Potency result was “inactive”.
On the same count and under the same terms, in the case of `c1ccc2c(CC3=NCCN3)cccc2c1` it was “inactive”.
The same measure, in the same setting: in the case of `CCCCC(CC)COC(=O)c1ccccc1O` (stereo not given) it was “inactive”; in that of `CC1(C)S[C@@H]2[C@H](NC(=O)Cc3ccccc3)C(=O)N2[C@H]1C(=O)O` (tested in a mixture with another compound), “inactive”.
Regarding `COc1ccc2cc1Oc1cc3c(cc1OC)CC[N+](C)(C)[C@H]3Cc1ccc(cc1)Oc1c(OC)c(OC)cc3c1[C@@H](C2)[N+](C)(C)CC3`, the Potency result is “inactive”.
Same read-out and setting: in the case of `O=C(O)[C@H](O)c1ccccc1` it was “inactive”; in that of `Nc1ccc(S(=O)(=O)NC(=O)c2ccccc2)cc1`, “inactive”; in that of `COc1ccc2[nH]c(S(=O)Cc3ncc(C)c(OC)c3C)nc2n1` (stereo not given), “inactive”.
Same read-out and setting: in the case of `O=C(O)CN1C(=O)c2cccc3cccc(c23)C1=O` it was “inactive”.
Consider `Cc1cc(O)cc2c1O[C@](C)(CCC[C@H](C)CCC[C@H](C)CCCC(C)C)CC2`, for which the Potency entry is “inactive”.
Regarding `C/C(=C(\CCOP(=O)(O)O)SC(=O)c1ccccc1)N(C=O)Cc1cnc(C)nc1N`, the activity change, negative = cytotoxic was -1.82% [at 4.84 µM] (inactive).
Regarding `COc1cc(C(=O)N2CCOCC2)cc(OC)c1OC`, the Potency entry is “inactive”.
As to `O=C1O[C@H](CO)[C@@H](O)[C@H](O)[C@H]1O`, the Potency entry was “inactive”.
Still for that read-out and setting: in the case of `CC(COc1ccccc1)NC(C)C(O)c1ccc(O)cc1` (stereo not given) it was “inactive”; in that of `O=C(O)Cc1sc(-c2ccccc2)nc1-c1ccc(Cl)cc1`, “inactive”.
Same read-out and setting: in the case of `CCOC(=O)[C@H](CCc1ccccc1)N[C@@H](C)C(=O)N1C(=O)N(C)C[C@H]1C(=O)O` it was “inactive”; in that of `CCOC(=O)c1ccc(O)cc1`, “inactive”.
On the same count and under the same terms, in the case of `O=C(O)c1ccccc1-c1ccc(C(F)(F)F)cc1` it was “inactive”.
Turning to `CCCCN1CCCC[C@H]1C(=O)Nc1c(C)cccc1C`, the Potency entry was “inactive”.
The same measure, in the same setting: in the case of `CCCCCCCCCCCCCCCC(=O)NCCO` it was “inactive”.
Still for that read-out and setting: in the case of `Nc1ccc(S(=O)(=O)Nc2ccccc2)cc1` it was “inactive”.
On the same count and under the same terms, in the case of `O=C(O)CC(O)C(=O)O` (stereo not given) it was “inactive”; in that of `CC(C)(C(=O)O)c1ccc(C(O)CCCN2CCC(C(O)(c3ccccc3)c3ccccc3)CC2)cc1` (stereo not given), “inactive”.
For the compound `[O-][n+]1cccc(CO)c1`, the Potency entry is “inactive”.
Same read-out and setting: in the case of `CCN(CC)C(C)CN1c2ccccc2Sc2ccccc21` (stereo not given) it was “inactive”.
On the same count and under the same terms, in the case of `NC(=O)c1ncn([C@@H]2O[C@H](CO)[C@@H](O)[C@H]2O)c1N` it was “inactive”.
Take `O=c1[nH]c(=O)c2[nH]c(=O)[nH]c2[nH]1`: the activity change, negative = cytotoxic is -26.1% [at 9.22 µM] (inactive).
Consider `O=C(O)COc1nn(Cc2ccccc2)c2ccccc12`, for which the Potency result was “inactive”.
On the same count and under the same terms, in the case of `O=c1cc[nH]c(=S)[nH]1` it was “inactive”.
